In all, about 25,000 sequences were measured (“ln(normalized median fluorescence intensity)”: median about 6.7, highest 2% from about 10 on). For the sample, the highest values were picked, then their nearest neighbours and some sequences at random.
tested on: PfHDP1 homeodomain (GST-tagged); test: gcPBM binding intensity (ln(normalized median fluorescence intensity)); higher = stronger DNA binding
Summary of the method: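 GST-tagged P. falciparum DNA-binding domains produced in E. coli were incubated for 1 h on an Agilent 4 × 180k array of primer-extended double-stranded 36-bp intergenic genomic probes with negative controls. Binding intensity is the highest Masliner-normalised natural-log median intensity across replicate spots of either probe orientation, with bound protein detected by Alexa488 anti-GST antibody at 488 nm.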

Sequence	gcPBM binding intensity (ln)
CATATATATTTTATATGTACATATATATTTTATATA [XGTACX_site8665]	6.35
ACACAAAACAAAAAGGTGCTGTATAAATGGGTGTAT [GTGCAC_site9905]	7
ATCATATTTATATTGGTGCATTATGCATGAAATTTA [GTGCAC_site9571]	10.6
CTATATTATTTTTCTTGTACGTAGGAAATATAGCTA [XGTACX_site6176]	6.45
TATTATAATATTTATACACACATAATTTTGATAAAT [CACACA_site583]	6.45
TATGTGTATAATAAAAGTACATATATTATTATATAA [XGTACX_site8556]	6.35
AAGATTAAAAATTGCACACAAAAATATATTTTCTAT [CACACA_site1305]	9.78
CCATTTGATAATAATGCACACCACATATATTTATAT [CACACA_site9002]	10.1
GCCAATAAAGATGTGGTGCATTATATATATATATAT	10.7
AATTATGGGGAAAAGACACACATATATATATATATA [CACACA_site2589]	9.35
TATAAATACATACATACACACATATATATATATATT [CACACA_site6116]	6.81
AGTAGTCTGGAGAAGAGTACATAGTATCTGGTAGCT [XGTACX_site2017]	6.4
TTTAACATTTCAGATGTGCACATTTTCCGAACCAGT	10.9
AAGTTTAAAGGAATTACACAAACAAGCAAATATATA [CACACA_negctrl_site857]	6.92
ATTTTAAATATTTGTGGTACCCCTTTTTTGTAACAA [XGTACX_site5590]	6.71
TATGTATGTATTAATGCGCACACAAAAAATAACAAT [CACACA_site8551]	7.73
TTAAGATATGTATATCGTACATGACATTAAAAATTT [XGTACX_site3352]	6.02
GGACAAGTTAAACGCACACAAATATATACCCCCATA [CACACA_site4996]	7.91
CGAAATAAATCTTATGCACACAAATAATTAATTAAA [CACACA_site8491]	10.5
TTTCTAATTTATATCACACACATATATTTATAGTAA [CACACA_site6280]	6.53
ATCATTTGCTCACGCACACACACATAAAAAGAAAAA [CACACA_site4349]	9.55
TATAATTATTTTTTCACACATATGTATTTATATATA [CACACA_site4205]	7.05

Sequence	gcPBM binding intensity (ln)
TTATGTTCTTAATGCACACTTATAAGTATCTTATAA [CACACA_site1394]	9.72
ATAGAACTATATTGCACACATAATATATATATATAT [CACACA_site3189]	10.7
ACACAAAAAATAAAAATATATATATATTATATATAT [CACACA_negctrl_site1489]	7.32
TTTTCATATTATAGTGCACACAAAAATATATATATG [CACACA_site8929]	10.3
TATATTATATGTATTGCACACCTTCAACAACTACTT [CACACA_site8121]	10.5
AAAATCTAATATAATGCACACATAAAAAAAAATCAA [CACACA_site9211]	9.65
TATATATATATTTTTGCACACATTTTTTAAGGTACA [CACACA_site2145]	10.3
GTACGTTACATAAATGTGCACATATTATATGCGAAG	10.7
CTCATAGTTGGGTGCACACAAAAAATTAAAAAAATA [CACACA_site3032]	10.3
TTATAGAACTATATTGCACACATAATATATATATAT [CACACA_site9042]	10.1
ATGATATGCAATTTAGTGCATAACAAAATTGGTATA	10.5
ATGTATGTGTATATATGTACATAATATATATCTTTT [XGTACX_site8666]	6.6
AATAAATTAAAACAGGTGCACTATATTACACACGCT	9.7
CGCGAACATACATACACACACATATTTATATAGGTA [CACACA_site6241]	6.69
GATTAATTTAAAAAATGTACATTTTATTGTATAACC [XGTACX_site5539]	6.55
AAATAATTAGCTATTTGTACATATATACATATTTAT [XGTACX_site4652]	6.37
TAATATTTTAATTGTGTGCACATTAATATTATAAAA	10.3
TATATGTATGTTTGTGTGCACACATAAATATTATAT	10.5
TTTTAAAAAAATATAATACACACCAAAAATATGCAC [CACACA_site2131]	7.15
TATATATATATATATATTAATAATTAATATAAAAGA [XGTACX_negctrl_site32]	9
TTTATATATATTTATACACACAAACATAATACTACT [CACACA_site5161]	6.86
AAATGTGTTAATGTGCGTACACATATATATAATATT [XGTACX_site2792]	6.66

Sequence	gcPBM binding intensity (ln)
AAAAATAATGCACATATATATAATATGTATATGTAT [CACACA_negctrl_site443]	11.1
TATCATTGTTCATGCTTGCACTTTTGTTACTGTTCC [GTGCAC_site9425]	6.75
ATATATTTTTAGCACAGTACAATATAATTAAATATA [XGTACX_site6779]	7.02
TTAATATGTTTAACCATTTTACATAAATTGATTTGT [CACACA_negctrl_site1100]	6.3
TATTTATAGATATATACACACATATACATATTGTTT [CACACA_site7611]	6.63
ATATATATATATATAGTGCATAAAATAAGTTTCTAA	9.54
TTAGTAAATACATTTGCACACATTATTTTTTAACAT [CACACA_site5448]	10.7
AGCATTTTTCATTTTGCACACATGTTTTATGTGTAT [CACACA_site3454]	10.5
TATTTATATGTATATACATGCACATATATATGAAAC [TGCATGCA_site1005]	8.8
TTTTTTTTTAAAGAAAATAAAAATATGTACTTGACA [CACACA_negctrl_site1113]	6.05
TGAACTCATAGGAAAACACACATATGGGTAATATAT [CACACA_site187]	6.78
TATTATATATCAAAATGTACATTAATTTGAGTAATT [XGTACX_site5434]	6.37
CCTAGAAAAAAGAACTGTACATATATATATAAATAT [XGTACX_site1680]	6.65
TGTAATAATTATTGCACGCACACAAAAACCTATAGA [CACACA_site2932]	10.2
TTTCAATGTGACACGTGTCCGTAAAATTACATAATT [XGTACX_site7073]	6.61
GTAAAATTTCGGATTTGTACACATGGCTATGAAAAA [XGTACX_site939]	6.57
TTTATTTTATCATTTGCACACGCACCCCCACATAAA [CACACA_site8007]	10.2
TATATATATATGTGCACACATAATAAAAAAAAAAAT [CACACA_site3831]	9.99
TAAGGGATATGTATATGTACATACAAATATATATAA [XGTACX_site2892]	6.63
TATATATTATATATATGTACATATTGTTGTGTATAT [XGTACX_site767]	7.15
